Source: PubChem BioAssay (Tox21)
Where “and” joins values, the source holds several entries; their conditions need not be identical. Equal entries are not always repeated. Records with an inconclusive call do not appear. More than one record can exist for a structure, and the calls need not agree. Calls of active or inactive are those of the source. Unless noted, the call rests on the fitted dose curve; in most records, active means well fitted curve in the direction sought with a large enough effect in the repeat runs; inconclusive means weak or mixed curves; inactive means no such curve, though single readings can be large; an effect the other way counts as inactive or inconclusive.

How the values were obtained:
[1] = qHTS assay to identify small molecule agonists of the estrogen receptor alpha (ER-alpha) signaling pathway in the presence of an antagonist - cell viability counter screen (AID 1259386);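 further: series mostly up to about 92 µM; cells exposed to compounds for 22 h at 37 °C before the viability read; nearly all actives have a fitted effect of over 30% in size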
Summary of the method: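 Cytotoxicity was measured in parallel with the ERE-luciferase agonist screen, in the same wells. The cells were VM7Luc4E2, which endogenously express ER-alpha, and treatment was with compounds plus 10.0nM ICI-182,780 for 22hr.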

[2] = qHTS assay to identify small molecule antagonists of the progesterone receptor (PR) signaling pathway - cell viability counter screen (AID 1346798); further: series mostly up to about 92 µM; nearly all actives have a fitted effect of over 50% in size
Summary of the method: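 CellTiter-Glo luminescence; PR-UAS-bla HEK293T, 3,000 cells/well; compound + R5020, 16 hr, 37C/5% CO2; 30 min RT before read.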

[3] = qHTS assay to identify small molecule agonists of the progesterone receptor (PR) signaling pathway - cell viability counter screen (AID 1346799; calls by dose curve; further: nearly all actives have a fitted effect of over 45% in size)
Summary of the method: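 In parallel with the beta-lactamase readout, cytotoxicity toward PR-UAS-bla HEK293T cells was measured by CellTiter-Glo luminescence following 16 hr compound incubation in 2% charcoal-stripped FBS medium.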

[4] = qHTS assay to identify small molecule antagonists of the TGF-beta/Smad signaling pathway - cell viability counter screen (AID 1346824); further: nearly all actives have a fitted effect of over 50% in size
Summary of the method: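 SBE-bla HEK 293T cells, incubated overnight, then compound plus 0.25 ng/mL TGF-beta1 (stock added) for 5 hr at 37 C. Viability was read in the same wells by CellTiter-Glo luminescence after 30 min at room temperature.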

[5] = qHTS assay to identify small molecule agonists of the TGF-beta/Smad signaling pathway - cell viability counter screen (AID 1346829); further: top concentration of the series differs between compounds; nearly all actives have a fitted effect of over 45% in size
Summary of the method: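 CellTiter-Glo luminescence readout; SBE-bla HEK 293T cells, overnight plating, compound 5 hr at 37 C/5% CO2, then bla substrate 2 hr RT, then CellTiter-Glo 30 min RT.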

[6] = target: Thyrotropin-releasing hormone receptor (Homo sapiens) (UniProt P34981); experiment: qHTS assay to identify small molecule antagonists of the thyrotropin-releasing hormone receptor (TRHR) signaling pathway (AID 1346877; active means well fitted inhibition curve with a large enough effect in the repeat runs, not every such curve was filed as active; further: series mostly up to about 51 µM)
Thyrotropin-releasing hormone receptor (Homo sapiens), sequence (P34981 whole entry, looked up): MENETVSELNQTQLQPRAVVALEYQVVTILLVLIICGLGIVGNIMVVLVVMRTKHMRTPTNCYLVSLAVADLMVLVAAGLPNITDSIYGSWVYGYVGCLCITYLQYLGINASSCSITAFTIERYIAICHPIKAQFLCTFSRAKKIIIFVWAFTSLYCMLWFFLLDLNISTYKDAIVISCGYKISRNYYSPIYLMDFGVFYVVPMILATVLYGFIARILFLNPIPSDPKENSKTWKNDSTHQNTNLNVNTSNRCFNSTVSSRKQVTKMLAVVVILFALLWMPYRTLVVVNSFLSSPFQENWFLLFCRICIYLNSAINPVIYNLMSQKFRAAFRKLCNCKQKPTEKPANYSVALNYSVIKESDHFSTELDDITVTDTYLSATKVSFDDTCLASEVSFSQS
Summary of the method: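 Antagonism is measured as suppression of the calcium response to 1 nM TRH in TRHR-HEK293 cells that have been dye-loaded for 2 h at 37 °C after overnight plating. Each compound is tested at 15 concentrations in triplicate.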

[7] = target: Thyrotropin-releasing hormone receptor (Homo sapiens) (UniProt P34981); experiment: qHTS assay to identify small molecule agonists of the thyrotropin-releasing hormone receptor (TRHR) signaling pathway (AID 1346891; calls by dose curve;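 further: HEK293 cells expressing TRHR with calcium dye readout; series mostly up to about 58 µM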)
Summary of the method: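 Compounds were tested as agonists at 15 concentrations, in triplicate, on TRHR-Hek293 cells; calcium-sensitive dye fluorescence was recorded for 3 min following addition.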

[8] = Human pregnane X receptor (PXR) small molecule agonists, qHTS cell viability counter screen (AID 1346977); further: nearly all actives have a fitted effect of over 50% in size
Summary of the method: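 Viability counter screen: CellTiter-Fluor signal in PXR-Luc HepG2 cells, 24hr compound exposure, 37C, 5% CO2.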

[9] = Caspase-3/7 induction in HepG2 cells by small molecules, qHTS assay (AID 1346978); further: nearly all actives have a fitted effect of over 15% in size
Summary of the method: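 Wild-type HepG2 cells, 2,000/well, settled 5 hr at 37 C and 5% CO2, then compound-treated for 17 hr; caspase-3/7 activity read by luminescent Caspase-Glo 3/7 after 30 min at room temperature.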

[10] = Caspase-3/7 induction in CHO-K1 cells by small molecules, qHTS cell viability counter screen (AID 1346979); further: nearly all actives have a fitted effect of over 35% in size; further: potency means the concentration at half of the fitted maximal effect
Summary of the method: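 Viability readout by fluorescence (CellTiter-Fluor) on wild-type CHO-K1 cells exposed for 16hr at 37C and 5% CO2 to compounds delivered in DMSO; reagent incubated 1hr before reading.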

[11] = Caspase-3/7 induction in CHO-K1 cells by small molecules, qHTS assay (AID 1346980); further: nearly all actives have a fitted effect of over 15% in size
Summary of the method: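 Wild-type CHO-K1 cells exposed to compounds for 17hr at 37 C, 5% CO2. Caspase-3/7 activity then measured by Caspase-Glo 3/7 luminescence after 30min at room temperature.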

[12] = Caspase-3/7 induction in HepG2 cells by small molecules, qHTS cell viability counter screen (AID 1346981); further: nearly all actives have a fitted effect of over 30% in size; further: potency means the concentration at half of the fitted maximal effect
Summary of the method: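 Cell viability is measured as a cytotoxicity counter screen alongside the Caspase-Glo 3/7 readout in identical wells. Wild-type HepG2 cells are treated with test compounds for 16 hr at 37 C before CellTiter-Fluor addition and a 1-hr incubation.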

[13] = target: Nuclear receptor subfamily 1 group I member 2 (Homo sapiens) (UniProt O75469); experiment: Human pregnane X receptor (PXR) small molecule agonists, qHTS assay (AID 1346982); further: nearly all actives have a fitted effect of over 35% in size; further: potency means the concentration at half of the fitted maximal effect
Nuclear receptor subfamily 1 group I member 2 (Homo sapiens), sequence (O75469 whole entry, looked up): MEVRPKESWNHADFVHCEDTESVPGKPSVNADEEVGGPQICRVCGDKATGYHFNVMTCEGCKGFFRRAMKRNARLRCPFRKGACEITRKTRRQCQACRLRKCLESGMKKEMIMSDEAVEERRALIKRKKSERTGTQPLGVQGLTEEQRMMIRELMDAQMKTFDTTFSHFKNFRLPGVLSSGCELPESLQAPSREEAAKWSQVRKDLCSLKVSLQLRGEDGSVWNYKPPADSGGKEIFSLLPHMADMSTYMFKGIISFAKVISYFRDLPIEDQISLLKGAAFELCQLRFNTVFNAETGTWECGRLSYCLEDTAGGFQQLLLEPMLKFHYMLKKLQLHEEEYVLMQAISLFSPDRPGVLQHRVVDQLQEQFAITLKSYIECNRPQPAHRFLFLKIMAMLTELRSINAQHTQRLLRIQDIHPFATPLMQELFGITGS
Summary of the method: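 Cells: HepG2 stably carrying PXR-Luc. Medium held 5% charcoal-stripped FBS. Compounds in DMSO added after 5 hr plating, incubated 24 hr, then luminescence quantified with ONE-Glo.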

[14] = target: Nuclear receptor subfamily 1 group I member 2 (Rattus norvegicus) (UniProt Q9R1A7); experiment: Rat pregnane X receptor (rPXR) activation by small molecules, qHTS assay (AID 1346983); settings: rPXR luciferase reporter cells, One-Glo luminescence, 24 h; max activation: stronger effect = higher value; further: nearly all actives have a fitted effect of over 20% in size
Nuclear receptor subfamily 1 group I member 2 (Rattus norvegicus), sequence (Q9R1A7 whole entry, looked up): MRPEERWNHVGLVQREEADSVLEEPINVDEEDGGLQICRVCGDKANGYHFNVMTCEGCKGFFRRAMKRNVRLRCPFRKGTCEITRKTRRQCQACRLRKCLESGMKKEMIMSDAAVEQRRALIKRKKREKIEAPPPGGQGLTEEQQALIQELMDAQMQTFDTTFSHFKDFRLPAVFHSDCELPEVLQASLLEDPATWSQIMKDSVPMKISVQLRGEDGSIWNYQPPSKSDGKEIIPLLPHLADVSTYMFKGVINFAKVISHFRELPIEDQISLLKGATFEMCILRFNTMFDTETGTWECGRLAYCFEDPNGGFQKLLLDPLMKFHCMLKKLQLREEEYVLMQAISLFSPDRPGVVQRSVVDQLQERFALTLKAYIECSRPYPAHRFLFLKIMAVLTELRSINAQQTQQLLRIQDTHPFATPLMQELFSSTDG
Summary of the method: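 Cell-based rPXR activation assay: rPXR cells, 2,000 per well, rested 5hr at 37 C, then exposed to compounds in DMSO for 24 hr at 37 C. Luciferase activity read by One-Glo luminescence after 30 min at room temperature.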

[15] = target: Nuclear receptor subfamily 1 group I member 2 (Homo sapiens) (UniProt O75469); experiment: CYP3A4 induction through human pregnane X receptor (PXR) by small molecules, qHTS assay (AID 1346984); further: nearly all actives have a fitted effect of over 40% in size
Summary of the method: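 Quantitative HTS in DPX-2 cells, i.e. HepG2 transfected with PXR response element and CYP3A4-promoter luciferase. Compounds in DMSO incubated 24hr at 37C; then P450-Glo CYP3A4 substrate, 3uM final, 3hr; One-Glo luminescence.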

[16] = target: Nuclear receptor subfamily 1 group I member 2 (Homo sapiens) (UniProt O75469); experiment: Human pregnane X receptor (PXR) activation by small molecules, qHTS assay (AID 1346985); further: nearly all actives have a fitted effect of over 40% in size
Summary of the method: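 DPX-2 cells (HepG2 co-transfected with a PXR response element and a CYP3A4-promoter luciferase construct) were seeded at 2,000 per well, rested 5 hr at 37C, then exposed to DMSO-dissolved compounds for 24 hr. Activation was read as luciferase luminescence.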

[17] = qHTS assay to identify small molecule agonists of the TGF-beta/Smad signaling pathway (AID 1346859; active means well fitted activation curve with a large enough effect in the signal ratio in the repeat runs, not every such curve was filed as active; the % refers to the signal ratio; further: series mostly up to about 77 µM)
Summary of the method: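 After overnight seeding, SBE-bla HEK 293T cells are dosed with compounds in DMSO and kept 5 hr at 37 C, 5% CO2. LiveBLAzer-type FRET substrate is then applied for 2 hr at room temperature.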

[18] = target: Cytochrome P450 2D6 (Homo sapiens) (UniProt P10635); experiment: Cytochrome P450 Family 2 Subfamily D Member 6 (CYP2D6) small molecule antagonists: luciferase reporter qHTS assay (AID 1671196); further: nearly all actives have a fitted effect of over 50% in size; further: potency means the concentration at half of the fitted maximal effect
Cytochrome P450 2D6 (Homo sapiens), sequence (P10635 whole entry, looked up): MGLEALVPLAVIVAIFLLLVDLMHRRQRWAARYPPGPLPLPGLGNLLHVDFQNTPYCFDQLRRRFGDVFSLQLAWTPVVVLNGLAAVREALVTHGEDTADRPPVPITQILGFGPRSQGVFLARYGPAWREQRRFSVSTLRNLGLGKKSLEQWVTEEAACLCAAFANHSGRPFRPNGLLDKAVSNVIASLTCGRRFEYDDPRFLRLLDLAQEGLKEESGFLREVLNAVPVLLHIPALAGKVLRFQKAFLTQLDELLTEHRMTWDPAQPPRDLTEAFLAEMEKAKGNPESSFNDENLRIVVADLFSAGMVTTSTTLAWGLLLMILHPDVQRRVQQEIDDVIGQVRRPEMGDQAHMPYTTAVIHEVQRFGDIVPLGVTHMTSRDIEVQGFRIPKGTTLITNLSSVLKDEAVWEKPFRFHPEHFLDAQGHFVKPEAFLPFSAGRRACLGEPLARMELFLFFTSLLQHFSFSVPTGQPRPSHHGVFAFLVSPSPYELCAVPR
Summary of the method: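 Enzyme and proluciferin substrate were first combined with test chemical for 10 min at room temperature. Adding NADPH regeneration solution started a 1 h reaction, stopped with luciferin detection reagent and read by luminescence 20 min later.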

[19] = target: Progesterone receptor (Homo sapiens) (UniProt P06401); experiment: qHTS assay to identify small molecule antagonists of the progesterone receptor (PR) signaling pathway (AID 1346795; active means well fitted inhibition curve with a large enough effect in the signal ratio in the repeat runs, not every such curve was filed as active; the % refers to the signal ratio)
Progesterone receptor (Homo sapiens), sequence (P06401 whole entry, looked up): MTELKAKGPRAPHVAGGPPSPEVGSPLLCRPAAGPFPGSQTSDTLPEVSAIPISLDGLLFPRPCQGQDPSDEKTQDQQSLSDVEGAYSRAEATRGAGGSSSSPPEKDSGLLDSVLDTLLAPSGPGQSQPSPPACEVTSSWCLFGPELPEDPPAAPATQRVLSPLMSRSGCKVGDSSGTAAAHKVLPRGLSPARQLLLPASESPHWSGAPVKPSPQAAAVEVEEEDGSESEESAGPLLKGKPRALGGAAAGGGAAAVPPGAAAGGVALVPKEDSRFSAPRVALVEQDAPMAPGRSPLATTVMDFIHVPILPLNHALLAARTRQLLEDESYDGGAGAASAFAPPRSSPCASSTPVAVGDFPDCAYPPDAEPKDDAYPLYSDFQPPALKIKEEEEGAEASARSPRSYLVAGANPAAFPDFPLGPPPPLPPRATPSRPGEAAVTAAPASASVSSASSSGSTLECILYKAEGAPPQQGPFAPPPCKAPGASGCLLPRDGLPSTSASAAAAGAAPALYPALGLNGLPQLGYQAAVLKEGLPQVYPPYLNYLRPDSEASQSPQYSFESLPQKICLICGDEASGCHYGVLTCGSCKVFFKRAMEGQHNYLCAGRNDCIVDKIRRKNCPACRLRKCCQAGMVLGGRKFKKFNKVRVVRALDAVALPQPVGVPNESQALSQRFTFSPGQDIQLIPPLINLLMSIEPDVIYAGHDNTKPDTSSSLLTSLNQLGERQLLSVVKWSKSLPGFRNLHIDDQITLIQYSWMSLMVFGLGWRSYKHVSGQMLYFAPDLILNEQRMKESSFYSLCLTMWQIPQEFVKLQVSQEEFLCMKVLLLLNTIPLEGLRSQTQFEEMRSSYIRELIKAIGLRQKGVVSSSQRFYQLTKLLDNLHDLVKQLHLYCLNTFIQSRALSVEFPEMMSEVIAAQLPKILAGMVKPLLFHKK
Summary of the method: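 Fluorescence intensity measured 2 hr after adding beta-lactamase FRET substrate to PR-UAS-bla HEK293T cells that had been co-treated 16 hr with compound and 1 nM R5020 (final concentration) in 2% charcoal-stripped FBS.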
On the % scale 0 is the no-effect control and ±100 the full control effect.

COc1cc([C@H]2Oc3cc([C@H]4Oc5cc(O)cc(O)c5C(=O)[C@@H]4O)ccc3O[C@@H]2CO)ccc1O
60.9 µM (active) and inactive: Potency [10] | Potency [12] | Potency [13]
inactive: Potency [1] | Potency [2] | Potency [3] | Potency [4] | Potency [5] | Potency [6] | Potency [7] | Potency [8] | Potency [9] | Potency [11] | max activation [14] -6.88% | Potency [15] | Potency [16]

C[C@]12CC[C@@H]3c4ccc(O)cc4CC[C@H]3[C@@H]1CC[C@@H]2O
8.92 µM (active) and inactive: Potency [18]
inactive: Potency [1] | Potency [4] | Potency [5] | outcome [17] | Potency [6] | Potency [7] | Potency [8] | Potency [11] | Potency [12] | max activation [14] -1.66%
active: Potency [10] 61 µM and 61.1 µM

Cc1ccc(C(C)(C)C)c(O)c1
inactive: Potency [1] | Potency [19] | Potency [2] | Potency [3] | Potency [5] | outcome [17] | Potency [6] | Potency [7] | Potency [8] | Potency [11] | Potency [12] | Potency [13] | Potency [18]
active: Potency [10] 66.4 µM

CCc1cccc2c3c([nH]c12)C(CC)(CC(=O)O)OCC3 (stereo unspecified)
20 µM (active) and inactive: Potency [18]
inactive: Potency [1] | Potency [19] | Potency [2] | Potency [3] | Potency [5] | outcome [17] | Potency [8] | Potency [9] | Potency [10] | Potency [11] | Potency [12] | Potency [13] | max activation [14] 1.85% | Potency [15] | Potency [16]

Nc1cc([N+](=O)[O-])ccc1C(=O)O
inactive: Potency [1] | Potency [19] | Potency [3] | Potency [4] | Potency [5] | outcome [17] | Potency [6] | Potency [7] | Potency [8] | Potency [9] | Potency [10] | Potency [11] | Potency [12] | Potency [13] | Potency [18]

CCCCCCCCCCCCO
inactive: Potency [1] | Potency [19] | Potency [3] | Potency [4] | Potency [5] | outcome [17] | Potency [6] | Potency [7] | Potency [8] | Potency [9] | Potency [10] | Potency [11] | Potency [12] | Potency [13] | Potency [18]

CC(=O)O[C@]1(C(C)=O)CC[C@H]2[C@@H]3C=C(Cl)C4=CC(=O)CC[C@]4(C)[C@H]3CC[C@@]21C
active: Potency [10] 61 µM
68.5 µM (active) and inactive: Potency [13]
61 µM (active) and inactive: Potency [12]
inactive: Potency [1] | Potency [19] | Potency [4] | Potency [5] | Potency [6] | Potency [7] | Potency [8] | Potency [9] | Potency [11] | Potency [15] | Potency [16] | Potency [18]

CC(=O)Oc1ccc(C(c2ccc(OC(C)=O)cc2)c2ccccn2)cc1
35.4 µM (active) and inactive: Potency [18]
54.2 µM (active) and inactive: Potency [13]
inactive: Potency [19] | Potency [2] | Potency [3] | Potency [4] | Potency [5] | Potency [6] | Potency [7] | Potency [8] | Potency [9] | Potency [10] | Potency [11] | Potency [12]

OCCNCCO
54.5 µM (active) and inactive: Potency [13]
inactive: Potency [1] | Potency [19] | Potency [3] | Potency [5] | outcome [17] | Potency [6] | Potency [7] | Potency [8] | Potency [9] | Potency [10] | Potency [11] | Potency [12] | Potency [18]

NC[C@H](O)c1ccc(O)c(O)c1
inactive: Potency [1] | Potency [19] | Potency [3] | Potency [4] | Potency [5] | outcome [17] | Potency [8] | Potency [9] | Potency [10] | Potency [11] | Potency [12] | Potency [13] | max activation [14] -0.838% | Potency [15] | Potency [16] | Potency [18]

CCCOCCO
inactive: Potency [1] | Potency [19] | Potency [3] | Potency [4] | Potency [5] | outcome [17] | Potency [6] | Potency [7] | Potency [8] | Potency [9] | Potency [10] | Potency [11] | Potency [12] | Potency [13] | Potency [18]

OC[C@@H](O)[C@@H](O[C@@H]1O[C@H](CO)[C@H](O)[C@H](O)[C@H]1O)[C@H](O)[C@@H](O)CO
inactive: Potency [1] | Potency [2] | Potency [3] | Potency [4] | Potency [5] | outcome [17] | Potency [8] | Potency [9] | Potency [10] | Potency [11] | Potency [12] | Potency [13] | max activation [14] -8.22% | Potency [15] | Potency [16] | Potency [18]

COc1ccc2nc(N)sc2c1
inactive: Potency [1] | Potency [19] | Potency [2] | Potency [3] | Potency [5] | outcome [17] | Potency [8] | Potency [9] | Potency [10] | Potency [11] | Potency [12]
active: Potency [13] 48.6 µM and 21.7 µM | Potency [18] 10 µM and 63.3 µM

C=C1C[C@H]2[C@@H]3C=C(C)C4=CC(=O)CC[C@]4(C)[C@H]3CC[C@]2(C)[C@@]1(OC(C)=O)C(C)=O
inactive: Potency [1] | Potency [19] | Potency [4] | Potency [5] | outcome [17] | Potency [6] | Potency [7] | Potency [8] | Potency [9] | Potency [11] | Potency [12] | Potency [15] | Potency [16] | Potency [18]
active: Potency [13] 31.3 µM
